# The full list was thinned out, with hits kept by preference.
# Lassa entry inh – Lassa virus entry inhibition; Lassa virus pseudotype entry inhibition, cell reporter; Potency, µM (top dose mostly 37.9 µM), actives largely listed as inhibitors; 1.2% of 300,000 active; AID 540256; calls by dose curve; tested in HEK293 cells; further: nearly all actives have a fitted effect of over 50% in size
# Shiga toxin inh – Shiga toxin inhibition; Vero cells, Shiga toxin protein synthesis inhibition reporter; 9.2% of 290,000 active; AID 2315; inhibition, % at 38.7 µM; in the data active means inhibition mostly above about 28%, no sharp cut-off; inactive means mostly below about 43%
# MARV entry inh – blocks Marburg virus binding to or entry into cells | Potency, µM (doses to about 37.8 µM), most hits filed as inhibitors | 1.8% of 300,000 active | Marburg virus pseudotyped entry inhibition, cell reporter | AID 540276; calls by dose curve; tested in HEK293 cells
# AMA1 RON2 block – AMA1-RON2 (P. falciparum) interaction inhibition. AlphaScreen AMA1-biotinylated RON2 peptide binding. Potency, µM (doses to about 58.2 µM), hits mostly inhibitors. 0.2% of 360,000 active. AID 720542; active means well fitted inhibition curve with a large enough effect; inconclusive means small, poorly fitted or top-dose-only effect; inactive means no such curve, though single readings can be large or run the other way; further: nearly all actives have a fitted effect of over 45% in size
#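 AMA1 (3D7) with his tag at 25 nM final met compounds first, then biotinylated RON2 peptide at 25 nM; detection used donor plus acceptor beads, 10 µg/mL apiece, read by AlphaScreen after 30 min at room temperature.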
# Cycloheximide cs – counter-screen for Shiga toxin inhibitors: cycloheximide protein synthesis inhibition. AID 2314. max response, %. 12% of 300,000 active. cell reporter, cycloheximide protein synthesis inhibition counterscreen; in the data active means max response mostly above about 13%, no sharp cut-off; inactive means mostly below about 14%; further: read at 38.3 µM for the half of the compounds with a filed dose
# Hits are given with their value; n = inactive; u = inconclusive; x = no result given; + = active, no number; [ ] = dose if it differs, or a comment.
SMILES,Lassa entry inh,Shiga toxin inh,MARV entry inh,AMA1 RON2 block,Cycloheximide cs
CC(C)CCn1c(=O)c2ccccc2n2c(CCC(=O)NCC3CCCO3)nnc12 (stereo not given),x,n,x,n,n
CCn1c(SCC(=O)Nc2ccc(C(C)=O)cc2)nc2nc3c(cc2c1=O)COC(C)(C)C3,x,122.4,x,n,31.7
Cc1ccc(N(CC(=O)Nc2ccc3c(c2)OCCO3)S(C)(=O)=O)cc1,n,60,u,n,54
CC(Sc1nncs1)C(=O)Nc1ccc2c(c1)OCCO2 (stereo not given),n,x,u,n,x
O=C(N/N=C/c1ccoc1)c1cc(O)cc(O)c1,n,n,n,n,n
CCn1cc(Br)c(C(=O)Nc2ccc(OC)cc2)n1,u,n,n,n,21.3
CCOC(=O)c1c(NC(=O)c2ccco2)sc2c1CCCCC2,n,n,u,n,n
CN(C)C(=O)Oc1ccc(-c2cn3cc(C(F)(F)F)ccc3n2)cc1,n,41,n,n,n
OC1OC[C@H](O)[C@@H](O)[C@H]1O (stereo not given in full),x,n,x,x,n
Clc1ccc(-c2nnc(CNC3CC3)o2)cc1,n,n,n,n,21
CCn1cc(C(=O)N2CCN(c3ccccc3F)CC2)c(=O)c2cc(S(=O)(=O)N(C)C3CCCCC3)ccc21,n,x,n,x,x
C=CC[C@@H]1C=C[C@@H](ON=C2[C@H]3CCn4c(=O)n(-c5ccccc5)c(=O)n4[C@@H]3[C@H](O)[C@@H]3O[C@H]23)[C@@H](CO)O1,x,x,n,x,x
CCCc1cc(C(=O)Nc2ccc(F)c(Cl)c2)no1,n,94.2,u,n,31.0
Cn1c(CCCNC(=O)c2ccccc2)nc2ccccc21,n,n,u,n,n
O=C(/C=C/NNC(=O)c1ccccc1)c1ccccc1,n,n,n,n,27
Cc1cccc(Cn2c(C)nc3c(N)c(C)c(C)cc32)c1,n,n,n,n,n
Nc1nc2ccc(OC(F)(F)F)cc2s1,u,66.7,n,n,58.9
Cc1occc1C(=O)N/N=C/c1c[nH]c2ccccc12,n,96,n,n,48
Cc1cc(C)nc(N/N=C/c2ccccc2Cl)n1,x,94,x,n,59
COC(=O)c1cc(NC(=O)c2cc(-c3ccc(C(F)(F)F)cc3)oc2C(F)(F)F)ccc1N1CCOCC1,u,n,11µM,n,n
O=C1c2nc3cc(-c4ccco4)[nH]n3c(=O)c2CN1Cc1ccccc1,n,n,n,n,n
O=C(Nc1ncccn1)c1cc(-c2cccc(Br)c2)nc2ccccc12,n,n,u,n[11.6 µM],n
COC(=O)c1cccc(Cn2c(Cl)c(/C=N/NC(=O)c3ccccc3Cl)sc2=O)c1,u,n,n,n,n
CCc1nnc2c(N3CCN(c4cccc(C(F)(F)F)c4)CC3)nc3ccccc3n12,n,x,x,x,x
CCOC(=O)c1ccccc1NC(=O)Cn1cnc2c(oc3ccccc32)c1=O,u,56,n,n,30
SMILES,Lassa entry inh,Shiga toxin inh,MARV entry inh,AMA1 RON2 block,Cycloheximide cs
O=C(c1cc2cc(Br)ccc2o1)N1CCOCC1,n,50,n,n,19
Cc1cccc(-c2oc3ccccc3c2-c2ccc3c(c2)OCO3)c1,x,n,x,n,n
CC(=O)c1ccc(N2CCN(C(=O)c3cc(S(=O)(=O)N4CCOCC4)ccc3C)CC2)cc1,n,x,n,n,x
Cc1nn(CC2CC2)c(=O)n1-c1ccccc1,n,n,n,n,n
Cc1cc(C(=O)Nc2ccc(N3CCCC3)c(Cl)c2)ccc1[N+](=O)[O-],n,31,u,22µM,47
C=CCNC(=O)Nc1ccc(Br)cc1Cl,x,n,x,n,n
COc1ccccc1CCC(=O)N1CCN(S(=O)(=O)c2cc(C(F)(F)F)ccc2Cl)CC1,x,x,x,n,x
CCOc1cccc(/C=N/N2C(C)CCCC2C)c1O (stereo not given),x,n,x,n,30
CCn1nnc2cc(C(=O)Nc3cccc(Cl)c3C)ccc21,n,x,x,x,x
Cc1ccc(CNc2nc(-c3ccco3)nn2S(C)(=O)=O)cc1,n,x,u,x,x
Cc1ccc(-c2nc3ccccc3o2)cc1NC(=S)NC(=O)c1cc2ccccc2o1,u,85,n,n,45
O=C(COc1ccccc1Cl)NCc1ccco1,n,n,u,n,22.5
CC(=O)c1ccc(NC(=O)COc2ccccc2C(=O)Nc2ccccc2)cc1,n,49,u,n,13
C/C(=N\NC(=O)c1cc(C)oc1C)c1ccc2ccccc2c1,n,n,u,n,n
CN(C)c1ccc(CC(=O)N2CCCC(c3cc(C(=O)Nc4ccc(C(C)(C)C)cc4)no3)C2)cc1 (stereo not given),x,x,x,13µM,x
Cn1c(-c2ccc3nc(N)sc3c2)nc2cc(N)ccc21,n,n,u,u,21
COc1cccc(-c2cc(C(=O)N3CCN(C(c4ccccc4)c4ccccc4)CC3)no2)c1,n,n,n,n,n
Cc1ccc(NCCC(=O)c2cccs2)cc1Cl,n,53,u,n,29
O=C(/C=C/c1ccccc1)OCc1cncs1,n,88.5,n,n,33.3
O=C(Cn1cc(C(=O)COc2ccccc2)c2ccccc21)NCc1ccco1,n,52,n,n,25
O=C(CN1CCCC1)Nc1ccc(OCc2ccccc2)cc1,x,n,x,n,27
COc1ccc(OCCC(=O)N2CCCCC2)cc1,n,35,n,n,27
Cc1cccc(NC(=O)C(=O)NCc2ccccn2)c1,u,168.0,n,n,59.3
Cc1ccc(CNC(=O)CCC2CCCN(Cc3cccc4cccnc34)C2)o1 (stereo not given),n,n,n,n,n
COc1ccc(CNC(=O)COC(=O)c2c(NC(C)=O)sc(C)c2C)cc1OC,x,x,x,n,x
SMILES,Lassa entry inh,Shiga toxin inh,MARV entry inh,AMA1 RON2 block,Cycloheximide cs
COc1cc(NC(=O)N2CCC(CN3CCOCC3)CC2)cc(OC)c1OC,n,x,x,x,x
COc1ccc(CNc2oc(Cc3cccc4ccccc34)nc2C#N)cc1,17.8µM,n,u,n,n
O=C(CSc1ncnc2ccccc12)Nc1ccc2c(c1)OCCO2,n,n,n,n,30.8
Cc1ccccc1OCc1csc(N)n1,x,n,x,n,15.9
CCN(CC)c1ccc(/C=N/NC(=O)c2ccc3nc[nH]c3c2)cc1,n,n,n,n,n
COC(=O)c1ccc(CC(C(=O)c2ccccc2)N(C)C)cc1 (stereo not given),x,107,x,n,48
CCc1ccccc1NC(=O)CSc1nnc(COc2ccccc2Cl)o1,n,x,n,x,x
Cc1nc2ccc(NC(=O)N3CCCCC3)cc2s1,n,41,u,n,28

# Screens as filed in PubChem.
